Experimental data from PubChem BioAssay (NCATS).
Results filed as inconclusive are left out. Activity calls are given as the source filed them. Calls come from the whole dose curve; as a rule, active = well fitted curve in the direction sought with a large enough effect; inconclusive = small, poorly fitted or top-dose-only effect, or another doubt; inactive = no such curve, though single readings can be large; an effect the other way counts as inactive or inconclusive.

What was measured:
[1] = target: Rap guanine nucleotide exchange factor 3 (Homo sapiens) (UniProt O95398); test: Confirmatory qHTS for antagonist of cAMP-regulated guanine nucleotide exchange factor 3 (EPAC1) (AID 1645880); conditions: EPAC1 Rap1B-BODIPY-GDP exchange, fluorescence; activity, negative = inhibition: at 115 µM (top of the series); note: nearly all actives have a fitted effect of over 55% in size;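 for activity, negative = inhibition: plate controls were DMSO only for no effect and full effect of the ATA control for full effect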
Procedure, shortened: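 Nucleotide exchange uses 100 nM EPAC1, 250 nM RAP1B-BODIPY-GDP and 50 uM GDP, with compounds in a concentration-titration series. After 5 min at room temperature, fluorescence (480 nm ex/540 nm em) is read every 5 min for 30 min. Data are normalized to control ATA and DMSO.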

[2] = target: Rap guanine nucleotide exchange factor 3 (Homo sapiens) (UniProt O95398); test: Confirmatory qHTS for agonist of cAMP-regulated guanine nucleotide exchange factor 3 (EPAC1) (AID 1645881); note: nearly all actives have a fitted effect of over 75% in size;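 for activation: EPAC1 catalysed release of BODIPY-GDP from Rap1B seen as fluorescence loss; 100% = effect of cAMP agonist control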
[3] = target: Rap guanine nucleotide exchange factor 4 (Homo sapiens) (UniProt Q8WZA2); test: Confirmatory qHTS for agonist of cAMP-regulated guanine nucleotide exchange factor 4 (EPAC2) (AID 1645884);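 note: nucleotide exchange releases bodipy-GDP from Rap1 and this lowers its fluorescence; nearly all actives have a fitted effect of over 65% in size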; for activation: % is set by controls: 0 for no effect and ±100 for the full control effect
[4] = target: Rap guanine nucleotide exchange factor 4 (Homo sapiens) (UniProt Q8WZA2); test: Confirmatory qHTS for antagonist of cAMP-regulated guanine nucleotide exchange factor 4 (EPAC2) (AID 1645885); note: nearly all actives have a fitted effect of over 25% in size
[5] = target: Rap guanine nucleotide exchange factor 3 (Homo sapiens) (UniProt O95398); test: Counterscreen qHTS for agonist of cAMP-regulated guanine nucleotide exchange factor 3 (EPAC1) (AID 1645889); note: nearly all actives have a fitted effect of over 40% in size; for activation: % of control where 0% means no effect
Procedure, shortened: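 Rap1B-BODIPY-GDP 250 nM + GDP 50 uM; cpds 7-pt, final 9.74 nM–152 uM (activator mode) or from 7.32 nM upwards (inhibitor mode); RT; FI 480/540 nm at 5 and 30 min, then ± cAMP, reread.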
Potency is the fitted concentration of half-maximal effect.

Sequence of Rap guanine nucleotide exchange factor 4 (Homo sapiens) (Q8WZA2 whole entry, looked up): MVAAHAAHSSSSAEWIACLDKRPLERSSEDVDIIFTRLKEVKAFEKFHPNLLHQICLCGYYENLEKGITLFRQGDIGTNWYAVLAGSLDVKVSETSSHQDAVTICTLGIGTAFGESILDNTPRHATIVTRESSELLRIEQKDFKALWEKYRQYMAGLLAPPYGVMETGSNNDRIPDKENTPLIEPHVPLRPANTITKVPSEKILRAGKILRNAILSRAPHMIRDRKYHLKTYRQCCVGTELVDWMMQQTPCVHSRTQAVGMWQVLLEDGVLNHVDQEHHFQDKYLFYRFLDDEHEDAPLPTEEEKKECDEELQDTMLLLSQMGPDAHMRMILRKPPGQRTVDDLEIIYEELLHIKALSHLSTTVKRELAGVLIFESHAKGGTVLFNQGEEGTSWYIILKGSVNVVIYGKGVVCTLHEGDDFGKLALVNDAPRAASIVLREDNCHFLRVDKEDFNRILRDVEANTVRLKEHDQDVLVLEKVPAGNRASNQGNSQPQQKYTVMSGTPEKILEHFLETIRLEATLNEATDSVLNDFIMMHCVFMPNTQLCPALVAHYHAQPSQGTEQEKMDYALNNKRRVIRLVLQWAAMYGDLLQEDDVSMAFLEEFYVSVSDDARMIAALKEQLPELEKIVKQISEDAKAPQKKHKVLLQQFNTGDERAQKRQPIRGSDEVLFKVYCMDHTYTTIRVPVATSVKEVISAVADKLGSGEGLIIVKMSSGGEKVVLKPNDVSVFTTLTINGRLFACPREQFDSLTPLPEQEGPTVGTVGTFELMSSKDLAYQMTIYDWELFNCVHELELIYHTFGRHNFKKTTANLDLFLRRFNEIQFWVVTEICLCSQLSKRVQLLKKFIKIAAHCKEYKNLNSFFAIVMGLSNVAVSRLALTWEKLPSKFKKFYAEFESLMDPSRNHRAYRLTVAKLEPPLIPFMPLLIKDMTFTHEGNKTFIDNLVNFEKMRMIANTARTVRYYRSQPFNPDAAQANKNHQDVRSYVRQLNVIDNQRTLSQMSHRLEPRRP
Sequence of Rap guanine nucleotide exchange factor 3 (Homo sapiens) (O95398 whole entry, looked up): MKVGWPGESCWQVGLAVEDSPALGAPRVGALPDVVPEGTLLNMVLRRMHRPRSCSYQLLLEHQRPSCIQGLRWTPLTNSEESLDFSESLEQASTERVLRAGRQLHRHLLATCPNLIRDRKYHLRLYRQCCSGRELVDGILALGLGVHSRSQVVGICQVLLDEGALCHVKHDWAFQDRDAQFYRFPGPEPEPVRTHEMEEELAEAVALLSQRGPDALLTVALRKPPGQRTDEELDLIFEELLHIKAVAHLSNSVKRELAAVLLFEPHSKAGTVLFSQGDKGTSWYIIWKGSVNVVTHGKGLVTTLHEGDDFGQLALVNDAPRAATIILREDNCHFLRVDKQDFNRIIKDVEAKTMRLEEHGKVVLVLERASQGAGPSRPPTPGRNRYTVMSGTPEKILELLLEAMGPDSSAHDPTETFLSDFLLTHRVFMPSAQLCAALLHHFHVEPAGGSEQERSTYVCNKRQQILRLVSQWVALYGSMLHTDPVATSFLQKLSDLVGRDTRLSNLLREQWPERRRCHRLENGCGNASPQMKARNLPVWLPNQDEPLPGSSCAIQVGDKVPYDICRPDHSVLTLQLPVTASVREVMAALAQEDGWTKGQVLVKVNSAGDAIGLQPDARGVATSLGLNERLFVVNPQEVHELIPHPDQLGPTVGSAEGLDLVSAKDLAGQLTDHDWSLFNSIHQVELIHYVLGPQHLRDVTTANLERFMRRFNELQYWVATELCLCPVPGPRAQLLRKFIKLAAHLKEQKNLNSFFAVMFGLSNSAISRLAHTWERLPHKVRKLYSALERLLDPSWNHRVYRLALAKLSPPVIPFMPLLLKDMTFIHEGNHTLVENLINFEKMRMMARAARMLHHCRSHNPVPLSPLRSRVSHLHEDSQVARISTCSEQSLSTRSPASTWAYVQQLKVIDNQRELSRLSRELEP

COc1ccccc1CNC(=O)C1(C)CCN1Cc1ccc(OC(F)(F)F)cc1 (stereo not given)
active: Potency [1] 67.5 µM | Potency [4] 53.6 µM
inactive: Potency [2] | Potency [3] | Potency [5]

CC(C)Cn1c(SC(C)C(=O)NCC2CCCO2)nc2ccc(Cl)cc2c1=O (stereo not given)
inactive: Potency [1] | Potency [2] | Potency [3] | Potency [5]
active: Potency [4] 5.36 µM

CC(=O)c1cc(CC(=O)N2CCc3c([nH]c4ccccc34)C2c2ccccn2)cs1 (stereo not given)
inactive: Potency [1] | Potency [2] | Potency [3] | Potency [4] | Potency [5]

CCCCn1c(CNC(=O)C23CC4CC(CC(C4)C2)C3)nnc1SCC(=O)Nc1ccc(F)cc1
inactive: Potency [1] | Potency [2] | Potency [3] | outcome [4] inactive [at 12.7 µM] | Potency [5]

CCC(Sc1nncn1C)C(=O)Nc1nnc(-c2ccc(Cl)cc2)s1 (stereo not given)
inactive: Potency [1] | Potency [2] | activation [3] 5.37% [at 17.1 µM, percent relative to cAMP agonist control] | Potency [4] | activation [5] -0.401% [at 30.8 µM]

O=C(COC(=O)COc1ccc(Cl)cc1Cl)NC1CCCC1
inactive: Potency [1] | Potency [2] | activation [3] 9.18% [at 17.1 µM, percent relative to cAMP agonist control] | Potency [4] | activation [5] -1.05% [at 30.8 µM]

COc1cc2nc(N3CCNCC3)nc(N)c2cc1OC
active: Potency [3] 100 µM | Potency [4] 67.5 µM
inactive: Potency [1] | Potency [2] | Potency [5]

CC(C)(C)c1c(Cl)c(O)c(-c2ccccc2)c(=O)n1-c1ccccc1
inactive: Potency [2] | Potency [3] | Potency [4] | Potency [5]
active: Potency [1] 23.9 µM

C=CCn1c(SCC(=O)NC(N)=O)nnc1-c1cc2c(s1)CCC(CC)C2 (stereo not given)
inactive: Potency [1] | Potency [2] | Potency [3] | Potency [4] | Potency [5]

CCOc1ccc2oc(C(=O)N(C)CC(=O)Nc3ccc(OCC)c(OCC)c3)c(C)c2c1
inactive: Potency [1] | Potency [2] | Potency [3] | Potency [4] | Potency [5]

CCOC(=O)N1c2ccccc2Sc2ccccc21
inactive: Potency [1] | Potency [2] | activation [3] 4.1% [at 17.1 µM, percent relative to cAMP agonist control] | Potency [4] | activation [5] 15.6% [at 30.8 µM]

CCn1c(O)c(/C=N/N=C/c2ccc(OC)cc2)c2cc(C3=NNC(=O)CC3)ccc21
active: Potency [2] 89.1 µM | Potency [3] 100 µM
inactive: Potency [1] | Potency [4] | Potency [5]

O=C(CSc1n[nH]c(-c2ccccc2)n1)c1ccc(O)c(O)c1
active: Potency [1] 42.6 µM
inactive: Potency [2] | Potency [3] | Potency [4] | Potency [5]

O=CN(c1ccccc1)c1ccc2ccccc2c1
inactive: Potency [1] | Potency [2] | activation [3] 1.36% [at 17.1 µM, percent relative to cAMP agonist control] | Potency [4] | activation [5] 4.55% [at 30.8 µM]

CCC(CC)C(=O)N1c2ccccc2C(C)(c2ccccc2)CC1(C)C (stereo not given)
inactive: Potency [1] | Potency [2] | Potency [3] | Potency [4] | Potency [5]

CC(=O)Nc1cccc(/C(C)=N/Nc2ccc(S(=O)(=O)Nc3ccccc3C(=O)O)cc2[N+](=O)[O-])c1
active: Potency [1] 21.3 µM
inactive: Potency [2] | Potency [3] | Potency [4] | Potency [5]

Cc1ccc(CNC(=O)c2ccc3c(c2)nc(C)n3-c2cccc(F)c2)cc1
inactive: Potency [1] | Potency [2] | Potency [3] | Potency [4] | Potency [5]

COc1ccc(N2CCOCC2)c(NC(=O)c2cccc3ccccc23)c1
inactive: Potency [1] | Potency [2] | activation [3] 5.58% [at 17.1 µM, percent relative to cAMP agonist control] | Potency [4] | activation [5] 22.6% [at 30.8 µM]

CCCN(CCC)c1nc(-c2ccccn2)nc2ccccc12
inactive: Potency [1] | Potency [2] | activation [3] -0.687% [at 17.1 µM, percent relative to cAMP agonist control] | Potency [4] | activation [5] 0.395% [at 30.8 µM]

N#CCOC(=O)[C@H](Cc1c[nH]c2ccccc12)NS(=O)(=O)c1ccc(Cl)cc1
inactive: Potency [2] | Potency [3] | Potency [5]
active: Potency [1] 37.9 µM | Potency [4] 53.6 µM

O=[N+]([O-])c1ccc(N/N=C2/CCCCC2c2ccccn2)cc1 (stereo not given)
inactive: Potency [1] | Potency [2] | activation [3] 2.03% [at 17.1 µM, percent relative to cAMP agonist control] | Potency [4] | activation [5] -3.04% [at 30.8 µM]

CCC(=O)NC(c1ccc(C)cc1)c1ccc2cccnc2c1O (stereo not given)
active: Potency [4] 5.36 µM
inactive: Potency [1] | Potency [2] | Potency [3] | Potency [5]

O=C1C(Cc2ccccc2)SC(=Nc2ccccc2)N1c1ccccc1 (stereo not given)
inactive: Potency [1] | Potency [2] | activation [3] 1.92% [at 17.1 µM, percent relative to cAMP agonist control] | Potency [4] | activation [5] 18.1% [at 30.8 µM]

C/C=C/C(=O)Nc1cccc(C2=NOC3(C2)C[C@@H](C(N)=O)N(C(=O)/C(C)=C/C)C3)c1 (stereo not given in full)
inactive: Potency [1] | Potency [2] | Potency [3] | Potency [4] | Potency [5]

O=C1NC(=S)S/C1=C\C=C\c1ccc([N+](=O)[O-])o1
inactive: Potency [2] | Potency [3] | Potency [4] | Potency [5]
active: Potency [1] 8.49 µM

COc1cc(OC)c(-c2c3cc(O)c(=O)cc-3oc3cc(O)c(O)cc23)cc1OC
active: Potency [2] 89.1 µM | Potency [3] 100 µM | Potency [5] 70.8 µM
inactive: Potency [1] | Potency [4]

Cc1csc(N=Nc2ccc(N(C)C)cc2)[n+]1[O-]
active: Potency [1] 67.5 µM | Potency [4] 37.9 µM
inactive: Potency [2] | Potency [3] | Potency [5]

CCOc1nc(C)cc(C)c1S(=O)(=O)c1cccc(Cl)c1
inactive: Potency [1] | Potency [2] | Potency [3] | Potency [5]
active: Potency [4] 19 µM

Cc1nc2c(C(=O)NCCC3=CCCCC3)c[nH]n2c(=O)c1Cl
inactive: Potency [2] | Potency [3] | Potency [5]
active: Potency [1] 75.7 µM | Potency [4] 6.75 µM

COc1cc(NC(=O)c2cnc(N)s2)cc(C(=O)Nc2cccc(C(F)(F)F)c2)c1
inactive: Potency [2] | activation [3] 5.57% [at 17.1 µM, percent relative to cAMP agonist control] | Potency [4] | activation [5] 16.6% [at 30.8 µM]
active: Potency [1] 12.6 µM

COc1cccc(CNC(=O)COc2cc3c(c4oc(=O)cc(C)c24)CCC(C)(C)O3)c1
inactive: Potency [1] | Potency [2] | Potency [3] | Potency [4] | Potency [5]

Cc1cc(Nc2ncc(Cl)cc2Cl)n(-c2ccccc2C)n1
active: Potency [4] 16.9 µM
inactive: Potency [1] | Potency [2] | Potency [3] | Potency [5]

Nc1ncc(Br)cc1S(=O)(=O)Nc1cc(C(F)(F)F)cc(C(F)(F)F)c1
inactive: Potency [2] | Potency [3] | Potency [4] | Potency [5]
active: Potency [1] 75.7 µM

O=C(CSc1nnnn1-c1ccccc1)Nc1ccc(Cl)cn1
inactive: Potency [1] | Potency [2] | Potency [3] | Potency [4] | Potency [5]

N#C/C(=C/c1ccc(O)c(O)c1)C(=O)NCc1ccc(Cl)cc1
inactive: Potency [2] | activation [3] 6.16% [at 17.1 µM, percent relative to cAMP agonist control] | Potency [4] | activation [5] 19.6% [at 30.8 µM]
active: Potency [1] 12.6 µM

COc1cc(NC(=O)c2ccnc(N)c2)cc(C(=O)Nc2cccc(C(F)(F)F)c2)c1
inactive: Potency [2] | Potency [3] | Potency [4] | Potency [5]
active: Potency [1] 42.6 µM

COc1ccc(C2CCc3cc4c(cc3C2=NO)OCO4)cc1OC (stereo not given)
inactive: Potency [1] | Potency [2] | activation [3] 6.77% [at 17.1 µM, percent relative to cAMP agonist control] | Potency [4] | activation [5] 14.5% [at 30.8 µM]

CC(C)CCn1c(Oc2ccc(Cl)cc2)nc2c1c(=O)n(C)c(=O)n2C
active: Potency [4] 16.9 µM
inactive: Potency [1] | Potency [2] | Potency [3] | Potency [5]

C=CCN(CC=C)C(=O)COn1nnc2ccc(S(=O)(=O)N3CCOCC3)cc21
inactive: Potency [1] | Potency [2] | Potency [3] | Potency [4] | Potency [5]

CC(C)(C)OC(=O)N1CCN(C(=O)c2[nH]c(C(F)(F)F)nc2-c2ccccc2)CC1
inactive: Potency [1] | Potency [2] | Potency [3] | Potency [4] | Potency [5]

CCCCCn1c(CCNC(=O)c2cccc(C)c2)nc2ccccc21
inactive: Potency [1] | Potency [2] | Potency [3] | Potency [4] | Potency [5]

Cn1c(N)c(C(=O)COC(=O)CCOc2ccc(C(C)(C)C)cc2)c(=O)n(C)c1=O
inactive: Potency [1] | Potency [2] | Potency [3] | Potency [4] | Potency [5]

COc1cc(CCc2ccccc2)c(C(=O)O)c(O)c1C/C=C(/C)CCC=C(C)C
inactive: Potency [2] | Potency [3] | Potency [5]
active: Potency [1] 42.6 µM | Potency [4] 75.7 µM

Cc1cc(C)n(CCOc2ccc(Br)cc2)n1
inactive: Potency [1] | Potency [2] | activation [3] 1.04% [at 17.1 µM, percent relative to cAMP agonist control] | Potency [4] | activation [5] 4.02% [at 30.8 µM]

O=S(=O)(O)c1cc(O)c(N=Nc2ccc(O)cc2O)c2ccccc12
active: Potency [1] 37.9 µM | Potency [4] 21.3 µM
inactive: Potency [2] | Potency [3] | Potency [5]

COc1cc(CN2CCN(C(=O)CC(C)C)CC2)c([N+](=O)[O-])cc1OC
inactive: Potency [1] | Potency [2] | activation [3] 2.13% [at 17.1 µM, percent relative to cAMP agonist control] | Potency [4] | activation [5] 8.51% [at 30.8 µM]

CC1(Cc2ccccc2OC(F)(F)F)C(=O)Nc2ccc(-c3ccsc3)cc21 (stereo not given)
inactive: Potency [2] | Potency [3] | Potency [5]
active: Potency [1] 42.6 µM | Potency [4] 33.8 µM

Cc1cc(/C=C2\SC(=S)NC2=O)cc(C)c1O
active: Potency [1] 33.8 µM | Potency [4] 0.675 µM
inactive: Potency [2] | Potency [3] | Potency [5]

COc1ccc(-c2c(-c3ccccc3OC)oc3ccccc23)cn1
inactive: Potency [1] | Potency [2] | activation [3] 1.88% [at 17.1 µM, percent relative to cAMP agonist control] | Potency [4] | activation [5] 7.21% [at 30.8 µM]

Cc1ccc(C)c(NC(=O)COC(=O)COc2cccc3c2OC(C)(C)C3)c1
inactive: Potency [1] | Potency [2] | activation [3] -3.91% [at 17.1 µM, percent relative to cAMP agonist control] | Potency [4] | activation [5] 3.82% [at 30.8 µM]

COc1cccc(CC(=NO)c2cccc(OC)c2)c1
inactive: Potency [1] | Potency [2] | activation [3] 4.78% [at 17.1 µM, percent relative to cAMP agonist control] | Potency [4] | activation [5] 2.23% [at 30.8 µM]

Cc1ccc(C)c(-n2c(CCC(=O)O)ccc2-c2ccc(Cl)cc2)c1
inactive: Potency [1] | Potency [2] | Potency [3] | Potency [4] | Potency [5]
